We go through five compounds from ChEMBL document CHEMBL1961873, “Compounds: GSK PKIS; Assays: Nanosyn kinase panel” (2012).

Test [1] deals with Calcium/calmodulin-dependent protein kinase type II subunit alpha (Homo sapiens) (UniProt Q9UQM7). As to conditions: at 1 µM.
Test [2] addresses Calcium/calmodulin-dependent protein kinase type II subunit delta (Homo sapiens) (UniProt Q13557). The note with it: at 0.1 µM.
The target is the same in test [3]. The note with it: at 1 µM.
In test [4] the target is T1, Calcium/calmodulin-dependent protein kinase type IV (Homo sapiens) (UniProt Q16566).
T1 sequence (whole entry): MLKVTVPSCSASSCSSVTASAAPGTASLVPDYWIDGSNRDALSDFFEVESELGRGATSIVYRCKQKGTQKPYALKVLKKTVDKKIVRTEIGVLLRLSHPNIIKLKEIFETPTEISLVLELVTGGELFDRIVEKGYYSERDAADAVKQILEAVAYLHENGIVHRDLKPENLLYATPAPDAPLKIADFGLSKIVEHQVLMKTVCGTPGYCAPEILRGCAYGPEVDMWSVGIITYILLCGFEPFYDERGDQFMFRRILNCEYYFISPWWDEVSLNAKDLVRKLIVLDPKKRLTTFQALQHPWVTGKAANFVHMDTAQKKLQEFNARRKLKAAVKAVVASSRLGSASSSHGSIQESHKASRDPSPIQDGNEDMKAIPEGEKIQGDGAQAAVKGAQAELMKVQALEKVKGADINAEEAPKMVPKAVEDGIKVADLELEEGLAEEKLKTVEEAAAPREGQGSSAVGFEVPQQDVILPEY
As to conditions: at 0.1 µM.

The target in test [5] is T1, Calcium/calmodulin-dependent protein kinase type IV (Homo sapiens). As to conditions: at 1 µM.
The target of test [6] is T2, Serine/threonine-protein kinase Chk1 (Homo sapiens) (UniProt O14757).
T2 sequence (whole entry): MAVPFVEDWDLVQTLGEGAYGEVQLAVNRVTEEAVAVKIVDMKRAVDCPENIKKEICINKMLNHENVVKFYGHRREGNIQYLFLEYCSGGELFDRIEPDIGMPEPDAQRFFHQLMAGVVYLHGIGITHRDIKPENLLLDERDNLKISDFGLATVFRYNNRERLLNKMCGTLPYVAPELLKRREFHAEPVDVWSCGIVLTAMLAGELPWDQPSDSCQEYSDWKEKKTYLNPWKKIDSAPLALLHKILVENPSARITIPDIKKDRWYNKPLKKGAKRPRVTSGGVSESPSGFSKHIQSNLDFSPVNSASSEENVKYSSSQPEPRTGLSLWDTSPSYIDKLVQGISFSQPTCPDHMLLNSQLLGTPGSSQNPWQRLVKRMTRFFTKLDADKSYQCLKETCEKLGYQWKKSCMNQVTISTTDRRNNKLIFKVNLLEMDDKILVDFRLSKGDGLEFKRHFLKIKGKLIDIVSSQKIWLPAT
As to conditions: at 0.1 µM.

For test [7], the target named is T2, Serine/threonine-protein kinase Chk1 (Homo sapiens). The note with it: at 1 µM.
Test [8] deals with Serine/threonine-protein kinase Chk2 (Homo sapiens) (UniProt O96017). The note with it: at 0.1 µM.
Serine/threonine-protein kinase Chk2 (Homo sapiens), sequence (O96017 whole entry): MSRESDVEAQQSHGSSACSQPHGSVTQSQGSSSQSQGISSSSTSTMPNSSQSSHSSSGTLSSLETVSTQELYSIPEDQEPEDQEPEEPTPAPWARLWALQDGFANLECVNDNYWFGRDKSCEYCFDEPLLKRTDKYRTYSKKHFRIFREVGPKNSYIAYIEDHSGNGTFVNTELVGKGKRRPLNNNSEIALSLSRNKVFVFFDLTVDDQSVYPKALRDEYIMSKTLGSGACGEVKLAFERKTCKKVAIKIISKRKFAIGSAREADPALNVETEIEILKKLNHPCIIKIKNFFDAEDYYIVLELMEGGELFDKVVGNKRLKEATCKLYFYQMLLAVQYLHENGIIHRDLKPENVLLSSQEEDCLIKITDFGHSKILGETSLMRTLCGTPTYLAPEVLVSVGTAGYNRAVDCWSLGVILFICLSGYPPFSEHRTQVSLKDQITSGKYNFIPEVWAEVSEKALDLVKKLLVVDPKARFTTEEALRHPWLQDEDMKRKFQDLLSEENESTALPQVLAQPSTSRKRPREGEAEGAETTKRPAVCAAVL
The target is the same in test [9]. As to conditions: at 1 µM.
For test [10], the target named is Death-associated protein kinase 1 (Homo sapiens) (UniProt P53355). The note with it: at 0.1 µM.
Death-associated protein kinase 1 (Homo sapiens), sequence (P53355 whole entry, looked up): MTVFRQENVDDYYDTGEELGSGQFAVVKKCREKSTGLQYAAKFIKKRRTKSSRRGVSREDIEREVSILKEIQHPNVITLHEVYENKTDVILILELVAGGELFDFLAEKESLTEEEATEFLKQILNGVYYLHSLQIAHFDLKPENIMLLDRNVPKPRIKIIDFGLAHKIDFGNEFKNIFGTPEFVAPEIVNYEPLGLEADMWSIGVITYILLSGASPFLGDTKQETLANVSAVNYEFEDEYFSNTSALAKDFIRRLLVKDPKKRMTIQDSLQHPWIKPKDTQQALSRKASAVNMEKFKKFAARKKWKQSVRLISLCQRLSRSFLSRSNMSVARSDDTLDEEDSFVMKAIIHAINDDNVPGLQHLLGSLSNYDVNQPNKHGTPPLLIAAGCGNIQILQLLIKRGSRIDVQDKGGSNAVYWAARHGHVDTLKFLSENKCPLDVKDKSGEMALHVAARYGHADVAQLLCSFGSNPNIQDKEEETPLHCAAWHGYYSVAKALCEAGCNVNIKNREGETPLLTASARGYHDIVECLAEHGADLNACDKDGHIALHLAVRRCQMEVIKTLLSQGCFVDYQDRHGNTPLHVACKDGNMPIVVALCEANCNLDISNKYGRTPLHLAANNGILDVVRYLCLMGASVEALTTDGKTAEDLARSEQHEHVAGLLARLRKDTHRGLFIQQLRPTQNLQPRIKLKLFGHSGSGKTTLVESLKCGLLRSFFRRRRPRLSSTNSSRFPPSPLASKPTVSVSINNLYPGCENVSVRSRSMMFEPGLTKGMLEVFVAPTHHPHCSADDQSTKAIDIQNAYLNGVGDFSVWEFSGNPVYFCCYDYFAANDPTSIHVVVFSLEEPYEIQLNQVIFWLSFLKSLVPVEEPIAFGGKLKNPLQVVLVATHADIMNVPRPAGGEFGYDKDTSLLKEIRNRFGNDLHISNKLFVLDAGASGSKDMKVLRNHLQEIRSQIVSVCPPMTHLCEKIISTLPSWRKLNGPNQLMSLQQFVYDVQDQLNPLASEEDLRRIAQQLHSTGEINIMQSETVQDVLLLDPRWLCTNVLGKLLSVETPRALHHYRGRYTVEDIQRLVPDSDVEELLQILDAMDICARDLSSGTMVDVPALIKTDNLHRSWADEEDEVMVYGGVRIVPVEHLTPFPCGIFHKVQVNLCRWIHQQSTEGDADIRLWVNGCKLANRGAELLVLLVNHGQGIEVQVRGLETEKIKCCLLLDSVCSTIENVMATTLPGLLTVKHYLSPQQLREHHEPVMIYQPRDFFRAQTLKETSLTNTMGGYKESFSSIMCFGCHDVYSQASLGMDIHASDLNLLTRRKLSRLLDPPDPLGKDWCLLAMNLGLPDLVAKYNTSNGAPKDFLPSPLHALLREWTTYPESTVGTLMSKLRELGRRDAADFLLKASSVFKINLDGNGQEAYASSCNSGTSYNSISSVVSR
For test [11] the target is unchanged. As to conditions: at 1 µM.
Test [12] addresses T3, Serine/threonine-protein kinase DCLK2 (Homo sapiens) (UniProt Q8N568).
T3 sequence (whole entry): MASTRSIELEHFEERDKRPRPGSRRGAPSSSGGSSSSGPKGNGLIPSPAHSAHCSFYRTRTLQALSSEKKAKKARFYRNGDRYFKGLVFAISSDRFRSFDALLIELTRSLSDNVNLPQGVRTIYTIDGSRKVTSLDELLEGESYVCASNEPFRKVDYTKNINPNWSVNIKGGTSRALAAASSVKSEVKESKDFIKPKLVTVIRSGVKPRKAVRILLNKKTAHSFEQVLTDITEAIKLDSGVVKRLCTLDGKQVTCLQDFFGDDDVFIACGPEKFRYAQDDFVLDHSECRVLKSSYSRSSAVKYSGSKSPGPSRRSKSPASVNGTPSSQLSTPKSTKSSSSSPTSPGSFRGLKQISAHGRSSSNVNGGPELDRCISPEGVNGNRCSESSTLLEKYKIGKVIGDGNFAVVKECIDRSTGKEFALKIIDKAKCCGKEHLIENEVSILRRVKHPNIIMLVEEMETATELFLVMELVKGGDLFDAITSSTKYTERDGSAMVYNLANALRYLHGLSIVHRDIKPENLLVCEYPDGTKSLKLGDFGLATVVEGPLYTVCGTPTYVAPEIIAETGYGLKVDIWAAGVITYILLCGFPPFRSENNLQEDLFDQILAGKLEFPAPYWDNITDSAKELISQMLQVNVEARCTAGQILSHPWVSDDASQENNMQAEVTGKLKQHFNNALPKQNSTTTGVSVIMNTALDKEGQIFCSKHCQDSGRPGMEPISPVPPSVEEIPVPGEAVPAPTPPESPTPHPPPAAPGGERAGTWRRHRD
As to conditions: at 0.1 µM.

In test [13] the target is T3, Serine/threonine-protein kinase DCLK2 (Homo sapiens). As to conditions: at 1 µM.
Test [14] concerns the target MAP kinase-activated protein kinase 2 (Homo sapiens) (UniProt P49137). As to conditions: at 0.1 µM.
The target is the same in test [15]. As to conditions: at 1 µM.
Test [16] deals with MAP kinase-activated protein kinase 3 (Homo sapiens) (UniProt Q16644). As to conditions: at 0.1 µM.
Test [17] has the same target. As to conditions: at 1 µM.
The target in test [18] is Serine/threonine-protein kinase MARK1 (Homo sapiens) (UniProt Q9P0L2). As to conditions: at 0.1 µM.
Serine/threonine-protein kinase MARK1 (Homo sapiens), sequence (Q9P0L2 whole entry, looked up): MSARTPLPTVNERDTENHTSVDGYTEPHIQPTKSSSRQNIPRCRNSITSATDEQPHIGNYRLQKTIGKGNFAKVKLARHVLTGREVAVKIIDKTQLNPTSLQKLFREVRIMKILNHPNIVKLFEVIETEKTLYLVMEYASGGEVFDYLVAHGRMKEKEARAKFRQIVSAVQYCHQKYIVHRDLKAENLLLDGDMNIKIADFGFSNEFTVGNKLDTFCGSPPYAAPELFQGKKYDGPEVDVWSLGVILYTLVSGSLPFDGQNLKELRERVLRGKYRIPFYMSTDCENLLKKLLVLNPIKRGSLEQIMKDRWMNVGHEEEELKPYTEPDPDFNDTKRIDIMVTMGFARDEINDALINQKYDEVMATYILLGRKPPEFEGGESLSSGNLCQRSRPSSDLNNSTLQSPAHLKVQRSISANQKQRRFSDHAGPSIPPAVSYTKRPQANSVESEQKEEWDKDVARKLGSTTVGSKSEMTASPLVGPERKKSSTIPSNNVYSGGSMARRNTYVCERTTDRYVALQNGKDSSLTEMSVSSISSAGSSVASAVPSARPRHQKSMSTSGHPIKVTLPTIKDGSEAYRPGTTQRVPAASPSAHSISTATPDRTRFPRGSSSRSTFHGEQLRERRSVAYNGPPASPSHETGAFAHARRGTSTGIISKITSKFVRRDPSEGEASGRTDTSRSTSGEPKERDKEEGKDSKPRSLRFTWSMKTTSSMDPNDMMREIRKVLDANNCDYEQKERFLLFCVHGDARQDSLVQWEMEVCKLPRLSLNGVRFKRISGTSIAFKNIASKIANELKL
The target is the same in test [19]. As to conditions: at 1 µM.
The target in test [20] is MAP/microtubule affinity-regulating kinase 3 (Homo sapiens) (UniProt P27448). As to conditions: at 0.1 µM.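 Note: mean percent inhibition of MARK3 kinase activity, measured within the GSK PKIS screening panel.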
MAP/microtubule affinity-regulating kinase 3 (Homo sapiens), sequence (P27448 whole entry, looked up): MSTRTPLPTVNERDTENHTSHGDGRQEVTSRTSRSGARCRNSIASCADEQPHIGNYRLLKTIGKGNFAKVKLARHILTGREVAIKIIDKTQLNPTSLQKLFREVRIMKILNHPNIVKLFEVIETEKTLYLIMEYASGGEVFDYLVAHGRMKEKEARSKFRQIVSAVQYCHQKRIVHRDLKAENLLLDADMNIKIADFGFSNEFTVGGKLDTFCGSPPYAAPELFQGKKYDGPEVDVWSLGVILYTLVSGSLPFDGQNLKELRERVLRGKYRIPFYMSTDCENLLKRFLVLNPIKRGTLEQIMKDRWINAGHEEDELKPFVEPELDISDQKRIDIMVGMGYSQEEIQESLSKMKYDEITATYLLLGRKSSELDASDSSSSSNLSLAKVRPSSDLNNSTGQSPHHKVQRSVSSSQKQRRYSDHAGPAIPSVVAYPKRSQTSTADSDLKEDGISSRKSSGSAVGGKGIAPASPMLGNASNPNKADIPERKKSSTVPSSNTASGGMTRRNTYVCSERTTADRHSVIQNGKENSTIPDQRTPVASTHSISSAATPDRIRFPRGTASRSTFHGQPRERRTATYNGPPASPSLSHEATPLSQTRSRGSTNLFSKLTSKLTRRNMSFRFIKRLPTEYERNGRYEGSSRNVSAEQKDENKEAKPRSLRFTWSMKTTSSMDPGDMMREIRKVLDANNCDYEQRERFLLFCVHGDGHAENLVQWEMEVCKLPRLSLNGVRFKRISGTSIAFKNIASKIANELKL

Each structure is given as a SMILES string. Values joined by “and” are separate entries in the source; they are usually repeats but may differ in a detail not shown here. Identical values can stand only once.

MAP kinase-activated protein kinase 2 (Homo sapiens), sequence (P49137 whole entry, looked up): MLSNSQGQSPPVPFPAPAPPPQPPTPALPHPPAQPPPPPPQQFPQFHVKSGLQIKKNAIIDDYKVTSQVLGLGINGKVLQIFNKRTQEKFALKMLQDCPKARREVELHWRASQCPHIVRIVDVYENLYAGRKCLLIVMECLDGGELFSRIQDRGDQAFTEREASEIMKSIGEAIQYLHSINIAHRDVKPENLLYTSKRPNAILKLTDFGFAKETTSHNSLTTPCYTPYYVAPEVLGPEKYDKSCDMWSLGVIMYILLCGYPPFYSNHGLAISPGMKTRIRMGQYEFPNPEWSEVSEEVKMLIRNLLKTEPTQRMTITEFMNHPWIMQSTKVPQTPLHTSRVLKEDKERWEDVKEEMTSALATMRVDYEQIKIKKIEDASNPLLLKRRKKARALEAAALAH
Calcium/calmodulin-dependent protein kinase type II subunit delta (Homo sapiens), sequence (Q13557 whole entry): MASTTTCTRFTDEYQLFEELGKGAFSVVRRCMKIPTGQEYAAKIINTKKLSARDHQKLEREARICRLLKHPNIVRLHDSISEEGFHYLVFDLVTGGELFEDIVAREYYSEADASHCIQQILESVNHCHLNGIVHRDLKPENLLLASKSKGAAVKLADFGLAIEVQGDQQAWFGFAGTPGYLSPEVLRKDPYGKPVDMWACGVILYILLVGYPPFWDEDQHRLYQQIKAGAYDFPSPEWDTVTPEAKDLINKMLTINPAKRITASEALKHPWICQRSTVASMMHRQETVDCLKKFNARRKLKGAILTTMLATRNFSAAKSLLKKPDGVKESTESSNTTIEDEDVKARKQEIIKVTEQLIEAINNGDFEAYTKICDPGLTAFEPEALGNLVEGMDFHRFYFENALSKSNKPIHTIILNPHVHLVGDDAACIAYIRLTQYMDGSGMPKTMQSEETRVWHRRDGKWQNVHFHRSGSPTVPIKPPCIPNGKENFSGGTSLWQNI
Calcium/calmodulin-dependent protein kinase type II subunit alpha (Homo sapiens), sequence (Q9UQM7 whole entry): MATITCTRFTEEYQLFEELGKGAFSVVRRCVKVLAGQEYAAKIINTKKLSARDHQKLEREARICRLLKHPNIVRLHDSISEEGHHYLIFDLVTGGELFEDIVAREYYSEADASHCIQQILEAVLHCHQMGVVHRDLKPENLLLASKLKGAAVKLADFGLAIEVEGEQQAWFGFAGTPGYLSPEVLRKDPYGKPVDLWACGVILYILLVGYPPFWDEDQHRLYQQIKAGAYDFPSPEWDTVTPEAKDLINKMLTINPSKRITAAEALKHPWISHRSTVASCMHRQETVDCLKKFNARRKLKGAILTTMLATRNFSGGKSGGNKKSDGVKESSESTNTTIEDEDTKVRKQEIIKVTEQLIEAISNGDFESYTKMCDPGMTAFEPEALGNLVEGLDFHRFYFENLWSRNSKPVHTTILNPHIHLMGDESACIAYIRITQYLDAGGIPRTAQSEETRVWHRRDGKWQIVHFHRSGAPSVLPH

For the compound `O=C(Nc1n[nH]c2nnc(-c3cccnc3)cc12)C1CC1`, the inhibition in test [1] is 1.88%; in test [2] it was -1.25%; in test [3], 1.45%; in [4], 1.28%; in test [5], 0.43%; in [6], 0.7%. Besides, the inhibition in [7] is -2.5%; in [8] it was -1.27%; in test [9], -0.14%; in test [10] it was -1.32%; in test [11] it was -2.01%; in test [12], -0.69%. Further, the inhibition was -0.41% in test [13]; -0.72% in test [14]; -0.2% in test [15]; 0.08% in [16]; -0.37% in test [17]; -0.14% in test [18]. The inhibition in test [19] was determined as 0.29%; in test [20], 0.23%.
Consider `CCCNc1cccc(-n2ncc3c(N/N=C/c4ccncc4)ncnc32)c1`, for which the inhibition in test [1] was 3.36%; in test [2], 1.11%; in test [3] it was 1.17%; in test [4], -2.8%; in test [5], -3.1%; in [6], -4.03%. Moreover, the inhibition in [7] is -5.65%; in test [8], -4.06%; in [9], 0.34%; in test [10], -6.43%; in test [11], -8.41%; in test [12] it was 6.83%. For the same compound, the inhibition in test [13] was 2.98%; in test [14], -2.72%; in [15] it was -2.37%; in test [16], -5.26%; in test [17], -4.82%; in test [18], 2.01%. The results for the inhibition in [19] and in test [20] were 10.3% and 3.4%, respectively.
With `Nc1nonc1-c1nc2cnccc2n1C1CC1`, the inhibition is 5.07% and 5.46% in [1]; 3.94% and 2.63% in [2]; 7.79% and 4% in [3]; -0.5% and 1.35% in test [4]; 0.32% and 1.21% in test [5]; 3.32% and 0.59% in test [6]. Further, the inhibition in test [7] was 14.4% and 10.5%; in test [8], 2.75% and 1.53%; in test [9] it was 6.34% and 2.63%; in test [10], 2.98% and -0.26%; in test [11], 4% and -1.82%; in test [12], 1.88% and -0.85%. The inhibition is 3.6% and -3.51% in test [13]; 1.36% and 1.4% in test [14]; 1.45% and 0.82% in [15]; 5.15% and 2.54% in test [16]; 6.05% and 1.43% in test [17]; 6.69% and 4.73% in test [18]. The inhibition in test [19] was 23.2% and 20.6%; in test [20], 7.63% and 5.91%.
As to `c1cnn2ncc(-c3ccnc(NCCCN4CCOCC4)n3)c2c1`, the inhibition in test [1] is 6.81%; in test [2] it was 3.65%; in test [3], 3.72%; in test [4], -0.02%; in test [5] it was -0.41%; in test [6] it was 0.25%. Also, the inhibition was 1.83% in test [7]; 2.74% in test [8]; 3.47% in test [9]; -0.4% in [10]; -0.07% in [11]; 1.46% in test [12]. In addition, the inhibition in test [13] is 1.43%; in [14], 1.81%; in test [15] it was 2.19%; in test [16], 4.59%; in test [17], 4.86%; in test [18], 1.78%. Also, the values for the inhibition in test [19] and in test [20] were 5.05% and 2.58%, respectively.
As to `CS(=O)(=O)Nc1ccc(-c2ccc3c(NC(=O)C4CC4)n[nH]c3c2)cc1`, the inhibition in [1] is 3.84%; in test [2], 3.65%; in test [3], 3.38%; in [4], -0.67%; in [5] it was -0.43%; in test [6], 1.65%. Moreover, the inhibition worked out at 1.61% in test [7]; 4.58% in test [8]; 7.38% in test [9]; 2.51% in test [10]; 4.64% in [11]; 1.42% in test [12]. Further, the inhibition in test [13] amounted to 1.42%; in test [14] it was 1.53%; in test [15] it was 1.14%; in test [16] it was 3.27%; in test [17], 3.44%; in test [18], 2.32%. Besides, the figures for the inhibition in [19] and in test [20] were 2.73% and 3.47%, respectively.

A word on the inhibition: it is the relative decrease from the control value, in per cent.
